Experimental data: the supplement of paper PMC10646978
± gives the standard deviation.

How the values were obtained:
Details in all cases: modulator concentration 10 µM
[1] = tested on: RAW-Dual (murine macrophage reporter line); assay: NF-kB reporter (SEAP) activity fold change vs agonist alone; higher = enhanced NF-kB activity
Method in brief: (§1)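 RAW-Dual murine macrophage reporter cells were plated at 50 000 per well in 384-well plates, pin-transferred compound to 10 μM final, and pre-incubated for 1 hour at 37 °C before a PRR agonist was added and the cells incubated overnight. NF-κB activity was read from supernatant SEAP with QUANTI-Blue at 620 nm absorbance, and IRF activity from Lucia luciferase with QUANTI-Luc by luminescence. Each signal was expressed as fold change by dividing by the mean agonist-only control on the same plate. Two replicate plates were averaged, with errors obtained by propagation.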

[2] = tested on: RAW-Dual (murine macrophage reporter line); assay: IRF reporter (Lucia luciferase) activity fold change vs agonist alone; higher = enhanced IRF activity
Method in brief: as §1

[3] = tested on: RAW-Dual (murine macrophage reporter line); assay: viability score (confluency relative to resting cells, overnight) (fraction); higher = more viable, active = viable (0.7 or more)
Method in brief: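 Overnight exposure to 10 μM final compound was carried out on RAW-Dual macrophages in 384-well plates. IncuCyte software generated two confluency masks over all wells imaged with IncuCyte. The viability score gives confluency in relation to resting cells. A compound met the cutoff if each mask exceeded 70% of resting cells.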

[4] = agonist: CpG ODN 1826 0.5 ug/mL

Structure (SMILES)	NF-kB reporter [1, 4]	NF-kB reporter ([1]; agonist: LPS 0.1 ug/mL)	NF-kB reporter ([1]; agonist: MPLA […])	IRF reporter ([2]; agonist: 3'3'-cGAMP 10 ug/mL)	IRF reporter ([2]; agonist: LPS 0.1 ug/mL)	IRF reporter ([2]; agonist: MPLA […])	viability score [3]
Cn1c(=O)[nH]c2nnc(-c3ccncc3)nc2c1=O	0.815 ± 0.07	0.872 ± 0.077	1.07 ± 0.12	0.935 ± 0.05	1.32 ± 0.15	1.47 ± 0.2	1.02 (active)
CCOC(=O)C1=C(C)NC(C)=C(C(=O)OCC)C1c1ccc(O)cc1	1.41 ± 0.23	0.895 ± 0.083	1.35 ± 0.13	1.01 ± 0.03	0.971 ± 0.16	0.966 ± 0.099	0.991 (active)
CN(C)CCNC(=O)C(=O)NC(c1ccccc1)c1ccccc1	1.03 ± 0.11	1.01 ± 0.089	0.95 ± 0.027	0.998 ± 0.042	1.03 ± 0.091	0.962 ± 0.12	0.996 (active)
CCN(CC)c1nc(-c2ccccc2Cl)c2cc(Br)ccc2n1	0.999 ± 0.081	0.975 ± 0.1	1.02 ± 0.042	0.786 ± 0.058	1.05 ± 0.14	1.14 ± 0.25	1 (active)
CC(=O)N[C@H]1[C@H]([C@H](O)[C@H](O)CO)OC(C(=O)O)=C[C@@H]1NC(=N)N	1.12 ± 0.27	0.945 ± 0.12	1.02 ± 0.066	0.919 ± 0.04	1.3 ± 0.24	1.08 ± 0.12	1.01 (active)
NC(CO)(CO)CO	1.16 ± 0.24	1.1 ± 0.22	1.01 ± 0.11	0.964 ± 0.11	1.19 ± 0.12	0.966 ± 0.15	1 (active)
CCc1ccc(Cc2ccc3c(c2)[C@]2(OC3)O[C@H](CO)[C@@H](O)[C@H](O)[C@H]2O)cc1.O	1.04 ± 0.29	1.08 ± 0.054	1.07 ± 0.094	0.883 ± 0.033	1.04 ± 0.12	1.16 ± 0.26	0.987 (active)
COc1cc(C=Nc2ccc3oc(-c4ccc(C(C)(C)C)cc4)nc3c2)ccc1OC(=O)c1ccc(Cl)cc1Cl	0.994 ± 0.056	0.981 ± 0.11	0.936 ± 0.11	0.931 ± 0.031	1.28 ± 0.15	1.14 ± 0.1	1.01 (active)
CC(=NNC(=O)CSc1nc2ccccc2n1Cc1ccccc1)c1ccc(Br)cc1	0.996 ± 0.12	0.996 ± 0.1	1.04 ± 0.036	0.942 ± 0.042	0.946 ± 0.16	1.01 ± 0.29	0.996 (active)
c1cnn(-c2ccc(N=Nc3ccc(-n4cccn4)cc3)cc2)c1	0.939 ± 0.087	1.05 ± 0.083	0.966 ± 0.082	0.814 ± 0.037	1.09 ± 0.1	1.02 ± 0.12	0.996 (active)
Cc1nnsc1C(=O)Nc1ccccc1C(F)(F)F	1.1 ± 0.084	0.954 ± 0.077	1 ± 0.048	0.969 ± 0.039	0.993 ± 0.11	0.929 ± 0.15	1 (active)
c1ccc(CSc2nnc(-c3ccncc3)o2)cc1	1.08 ± 0.075	1.18 ± 0.073	1.44 ± 0.13	0.379 ± 0.017	0.65 ± 0.056	0.501 ± 0.068	0.988 (active)
CC(O)(CNC(=O)NCc1ccc(F)cc1)c1ccc(-c2ccccc2)cc1 (centres undefined)	0.998 ± 0.053	1.14 ± 0.12	0.873 ± 0.077	1.08 ± 0.056	1.32 ± 0.1	1.62 ± 0.14	0.966 (active)
CCC(=O)Nc1ccc(NC(=O)c2ccco2)c(OC)c1	0.828 ± 0.065	0.831 ± 0.11	1.08 ± 0.12	0.934 ± 0.044	1.32 ± 0.11	1.42 ± 0.18	1.01 (active)
Cc1ccccc1-c1noc(-c2cc3ccccc3oc2=O)n1	0.911 ± 0.25	0.936 ± 0.077	0.917 ± 0.07	1 ± 0.027	1.08 ± 0.11	1.21 ± 0.12	0.996 (active)
CN1C(CC(=O)c2ccccc2)CCCC1CC(O)c1ccccc1.Cl (centres undefined)	0.601 ± 0.16	1.01 ± 0.097	0.964 ± 0.083	0.815 ± 0.041	0.996 ± 0.21	1.03 ± 0.15	0.988 (active)
O=C(CCCCCN1C(=O)c2cccc3cccc(c23)C1=O)NCCCO	0.997 ± 0.08	0.993 ± 0.064	0.919 ± 0.036	1.02 ± 0.14	1.11 ± 0.053	1.08 ± 0.082	0.993 (active)
COc1ccc2c3c1O[C@H]1C[C@@H](O)C=C[C@@]31CCN(C)C2 [Prestw-588]	1.13 ± 0.077	1.07 ± 0.091	0.95 ± 0.038	0.997 ± 0.056	0.987 ± 0.046	0.923 ± 0.16	0.998 (active)
O=C1c2ccccc2C(=O)C1c1ccccc1	1.36 ± 0.21	1.01 ± 0.085	1.32 ± 0.15	0.856 ± 0.03	1.18 ± 0.1	0.968 ± 0.14	0.996 (active)
CN1CCOC(c2ccccc2)c2ccccc2C1.Cl (centres undefined)	1.11 ± 0.27	1.04 ± 0.052	1.05 ± 0.078	0.84 ± 0.031	1.36 ± 0.16	0.95 ± 0.23	1.01 (active)
Cc1nnc(C(=O)NC(C)(C)c2nc(C(=O)NCc3ccc(F)cc3)c(O)c(=O)n2C)o1	1.08 ± 0.19	1.09 ± 0.13	0.935 ± 0.056	0.878 ± 0.029	1.27 ± 0.15	0.988 ± 0.076	0.992 (active)
O=C(O)c1ccccc1	1.07 ± 0.21	1.24 ± 0.38	0.974 ± 0.089	0.933 ± 0.029	1.46 ± 0.34	1.33 ± 0.1	0.998 (active)
CCN(CC)c1ccc(C=C(C#N)C#N)c(OC(C)=O)c1	1.07 ± 0.064	0.895 ± 0.065	0.884 ± 0.057	0.76 ± 0.034	0.995 ± 0.069	0.977 ± 0.12	1.01 (active)
COc1ccccc1Cn1c(SC)nc2c(-c3ccccc3)c[nH]c2c1=O	1.51 ± 0.064	0.889 ± 0.11	0.997 ± 0.053	0.114 ± 0.0059	1.05 ± 0.19	1.41 ± 0.36	0.948 (active)
CC1=NN(c2ccc(C)c(C)c2)C(=O)/C1=N\Nc1cccc(-c2cccc(C(=O)O)c2)c1O.NCCO.NCCO	1.63 ± 0.31	1.28 ± 0.23	1.49 ± 0.14	0.601 ± 0.019	1.16 ± 0.098	1.2 ± 0.11	0.861 (active)
O=C(CCCCCl)NN1c2ccccc2CCc2ccccc21	1.18 ± 0.19	0.984 ± 0.11	1.09 ± 0.084	0.835 ± 0.022	1.18 ± 0.14	1.25 ± 0.29	1.01 (active)
NC(Cc1ccccc1)C(=O)O (centres undefined)	1.29 ± 0.31	0.956 ± 0.07	0.943 ± 0.071	0.911 ± 0.032	1.12 ± 0.22	1.1 ± 0.1	1 (active)
